Shn3 3UTR inh: reduction of Shn3 3'UTR firefly luciferase signal, primary screen, Schnurri-3 inhibitor project, cell-based, Clone20 osteoblasts, set 2 | Clone20 osteoblast Shn3 3'UTR firefly luciferase, 24 h | actives 0.52% (n = 360,000) | inhibition, % at 12.5 µM | AID 588674, 2011;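 active means mean inhibition of at least 75% with every replicate also reaching 75%; inconclusive means mean inhibition at least 75% but some replicate below; inactive means mean inhibition below 75%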
TRPM1 prom inh: inhibitors of MITF-dependent TRPM1 promoter reporter, primary screen, cell-based, SK-MEL-5, single point, luciferase; inhibition, % at 12.5 µM; actives 0.83% (n = 330,000); SK-MEL-5 TRPM1 promoter luciferase, 24 h; AID 488899, 2010;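 active means mean inhibition across replicates of 60% or more, whatever share of single replicates reaches that level; inconclusive means some that reach 60%, reason not given; inactive means mean inhibition across replicates below 60%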
PAX8 inh HTS: inhibitors of PAX8-driven TPO luciferase reporter, primary screen, RMG-I cells, single concentration; actives 1.2% (n = 360,000); inhibition, % at 12.6 µM; SteadyGlo, 24 h;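 active means mean replicate inhibition at least 60% with every replicate also reaching 60%; inconclusive means only one of the two criteria is met; inactive means mean below 60% and not all replicates reaching 60%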;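 further: luciferase light reporting Pax8 driven TPO promoter activity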
EWS-Fli inh: EWS/Fli-driven NR0B1 reporter inhibitors, primary screen, A673 cells, NR0B1 luciferase, luminescence, MLPCN library | viability-normalised | inhibition, % at 12.6 µM | actives 0.67% (n = 350,000) | AID 651661, 2012;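 active means mean inhibition of at least 50% after viability correction, with every replicate also passing that limit; inconclusive means mean reaches 50% but only one of two replicates passes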;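 further: firefly luciferase signal divided by Alamar Blue viability fluorescence both relative to DMSO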
LGR2 inh: inhibitors of bursicon-induced LGR2 CRE-luciferase signal, primary screen, cell-based, HEK293, CRE-luciferase reporter, bursicon stimulation; Drosophila bursicon receptor LGR2 (rickets); bursicon-stimulated, 4 h; inhibition, % at 9.99 µM; actives 0.35% (n = 380,000);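 active means drop in luminescence signal, shown as inhibition above about 50% in the replicate tests, limit read from the data, passing the limit was not always enough; inconclusive means probably only some replicates passing the limit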;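 further: agonist challenge used bursicon conditioned medium at about half maximal strength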
EBV LMP1 NFkB: EBV LMP1-driven NF-kappaB luciferase reporter inhibitors, primary screen, cell-based, luminescence, single point; LMP1-induced NF-kappaB luciferase reporter cells; inhibition, % at 12.5 µM; actives 0.69% (n = 350,000); AID 504558, 2011; in the data active means inhibition above about 41%; inconclusive means no clear call, values can overlap the other calls
Hits are given with their value; - = inactive; ? = inconclusive; . = no result shown; ! = repeats disagree. Only some compounds are listed: those with a hit (about 2.2% of all), similar ones and a draw of the others.

SMILES | Shn3 3UTR inh | TRPM1 prom inh | PAX8 inh HTS | EWS-Fli inh | LGR2 inh | EBV LMP1 NFkB
C[C@H]1CN([C@@H](C)CO)C(=O)c2cc(NC(=O)c3ccncc3)ccc2O[C@H]1CN(C)C | . | . | - | - | - | .
C[C@@H]1CN([C@H](C)CO)C(=O)Cc2cc(NC(=O)CCCCCC(=O)Nc3ccccc3N)ccc2O[C@@H]1CN(C)Cc1ccc(Cl)c(Cl)c1 | . | . | - | - | - | .
CN(C)C(=O)c1cccc(-c2ccc(C3[C@@H]4CN(C(=O)c5ccccn5)C[C@H]3N4)cc2)c1 (some centres not stated) | . | . | - | 58! | - | .
C[C@@H]1CCCCO[C@H](CN(C)C)[C@H](C)CN([C@H](C)CO)C(=O)c2cc(NC(=O)NC3CCCCC3)ccc2O1 | . | . | - | - | - | .
Cc1ccccc1Cn1ccc(NC(=O)c2nn(C)cc2[N+](=O)[O-])n1 | - | - | 72 | . | - | -
CC(C)NC(=O)Nc1ccc2c(c1)C(=O)N([C@@H](C)CO)C[C@H](C)[C@@H](CN(C)S(=O)(=O)c1ccc(Cl)cc1)O2 | . | . | - | - | - | .
CCCCCCC#Cc1ccc2c(c1)COc1c3ccccc3nn1-2 | 89.9 | - | - | - | - | -
Cc1ccc(S(=O)(=O)N(C)C[C@H]2OCCCC[C@@H](C)Oc3ccc(NS(=O)(=O)c4ccc(Cl)cc4)cc3C(=O)N([C@@H](C)CO)C[C@H]2C)cc1 | . | . | 72.7 | - | - | .
N#Cc1nccnc1S(=O)(=O)c1cccs1 | . | . | 101.7 | - | - | .
C[C@H](CO)N1C[C@H](C)[C@@H](CN(C)CC2CC2)OCCCC[C@H](C)Oc2ccc(NC(=O)CCCCCC(=O)Nc3ccccc3N)cc2C1=O | . | . | - | - | - | .
COc1ccc2sc(N(CCCN(C)C)C(=O)c3ccc(S(=O)(=O)N4CCCc5ccccc54)cc3)nc2c1 | - | 77 | - | - | - | -
Cn1nnnc1Sc1ncnc2scc(-c3ccsc3)c12 | - | 82 | 98 | - | 74 | 43
COc1ccc2cc(CNCCOCCOCCNCc3ccc4cc(OC)ccc4c3)ccc2c1 | 96 | 91 | 117 | 56 | 103 | -
Cc1[nH]c2ccccc2c1/C=N/Nc1nc2ccccc2[nH]1 | - | - | - | - | 100 | -
COc1ccc(COC(=O)c2cc([N+](=O)[O-])ccc2N2CCOCC2)cc1F | - | 66.1 | 96.0 | - | - | -
C[C@H]1CN([C@@H](C)CO)C(=O)c2cc(NC(=O)CCN3CCOCC3)ccc2O[C@H]1CN(C)Cc1ccc(Oc2ccccc2)cc1 | . | . | . | - | - | .
C[C@H](CO)N1C[C@H](C)[C@@H](CN(C)Cc2ccc(C(F)(F)F)cc2)OCCCC[C@H](C)Oc2ccc(NC(=O)Cc3ccccc3)cc2C1=O | . | . | 79.8 | - | - | .
C[C@@H]1CN([C@@H](C)CO)C(=O)Cc2cc(NS(=O)(=O)c3ccc(F)cc3)ccc2O[C@@H]1CN(C)Cc1ccc(Cl)c(Cl)c1 | . | . | - | - | - | .
O=C(C[C@H]1C[C@@H]2c3cc(NS(=O)(=O)c4ccc(F)cc4)ccc3O[C@@H]2[C@@H](CO)O1)NCc1ccc(-c2ccccc2)cc1 | . | . | 84 | - | - | .
CC(=O)N(C)C[C@@H]1Oc2cc(-c3ccc(C)cc3)ccc2S(=O)(=O)N([C@H](C)CO)C[C@@H]1C | . | . | . | - | - | .
Cn1cnc([N+](=O)[O-])c1S(=O)(=O)Oc1cccc2ccccc12 | 97 | 93 | 80 | - | - | -
CCNC(=S)Nc1ccc2cn[nH]c2c1 | - | - | - | . | - | -
COC(=O)C1=NNC(C(=O)OC)C1c1ccccc1 (configuration not stated) | - | - | - | - | - | 84
C[C@@H]1CN([C@@H](C)CO)C(=O)c2cc(NS(=O)(=O)c3cn(C)cn3)ccc2O[C@@H](C)CCCCO[C@@H]1CN(C)C(=O)Nc1ccccc1 | . | . | - | - | - | .
CCCCCCCC[n+]1cccc2c3ccccc3ccc21 | - | 86 | 82 | - | - | -
N=c1c2c(ncn1CCCO)Oc1c(ccc3ccccc13)C2c1ccccc1 (configuration not stated) | - | - | - | - | - | -
O=C(c1ccoc1)N1CCN(c2cc(-c3ccccc3)nc3cc(-c4ccccc4)nn23)CC1 | - | . | - | - | - | -
CC(C)NC(=O)N(C)C[C@H]1Oc2ccc(NS(=O)(=O)c3ccc(F)cc3)cc2CC(=O)N([C@@H](C)CO)C[C@@H]1C | . | . | - | - | - | .
CC(C)Cc1nc2oc3c(NCC4CCCO4)ncnc3c2c2c1CCC2 (configuration not stated) | - | - | 82 | . | . | -
Cc1cc(C)c2nc3sc(C(=O)N4CCOCC4)c(N)c3cc2c1 | - | - | 69 | - | - | 51

Compound activity (PubChem)
